Reference: PubChem BioAssay AID1981 (Southern Research Specialized Biocontainment Screening …, 2009)
The whole screen tested about 2,200 compounds, of which about 480 (22%) were called active. No rule for the calls is given here. The list is a sample of the results. Entries with a potency or affinity are not part of this list.

experiment: S. Typhimurium GFP fluorescence dose response in modified counterscreen for PhoP regulon inhibitor project (AID 1981); conditions: 4 h; series mostly up to 150 µM

SMILES	outcome
CC(C)(C)c1n[nH]c(=S)n(/N=C/c2cccs2)c1=O	inactive
Cc1cccc(Nc2nnc(SCC(=O)NC3CCCc4ccccc43)s2)c1 (stereo not drawn)	inactive
CCCCOc1ccc(S(=O)(=O)NNC(=O)C2Cc3c(ccc4ccccc34)O2)cc1 (stereo not drawn)	inactive
Clc1ccc(SCCCCn2ccnc2)cc1	inactive
Cc1c(NS(=O)(=O)c2ccccc2)c(=O)n(-c2ccccc2)n1C	inactive
CN1CCN(Cc2nc3ccccc3c(=O)[nH]2)CC1	inactive
CC(O)CNc1cc(N)c([N+](=O)[O-])cc1[N+](=O)[O-] (stereo not drawn)	inactive
O=P1(NC2CCCC2)COc2ccccc2OC1	inactive
c1ccc(Nc2ccnc(Nc3ccccc3)n2)cc1	inactive
c1ccc(Nc2nc3ccccc3[nH]2)nc1	inactive
O=C1CN(C(=O)COC(=O)CCC(=O)c2ccc3c(c2)OCCO3)c2ccccc2N1	inactive
CSC(=NS(=O)(=O)c1ccccc1)SC	inactive
O=C(c1ccccc1)C(CN1CCCC1)c1ccccc1 (stereo not drawn)	inactive
NC1=NC(=Nc2ccc(Cl)cc2)c2ccccc21	inactive
C(=Nc1ccc(Nc2ccccc2)cc1)c1ccc2ccccc2c1	inactive
CCOC(=O)N1CCN(c2nc(C)c3c(n2)CCCC3=O)CC1	inactive
Cc1cc(=O)oc2cc(OCC(O)CN3CCc4ccccc4C3)ccc12 (stereo not drawn)	inactive
CN1CCCC(OC(=O)c2ccc3c(c2)OCCO3)C1 (stereo not drawn)	inactive
COc1nc(N(c2ccccc2)c2ccccc2)nc(-n2ccnc2)n1	inactive
CN(CC(=O)NCc1cccc(F)c1)C(=O)c1ccco1	inactive
COc1ccc(-c2cc(C(=O)Nc3ccc(S(=O)(=O)Nc4ncccn4)cc3)c3ccccc3n2)cc1	inactive
COCCCNc1ccnc2c(Cl)cccc12	inactive
COC(=O)c1ccc(Sc2ccccc2NS(=O)(=O)c2ccc(C)cc2)nc1	inactive
O=C(c1ccco1)N1CCN(c2ncnc3c2[nH]c2ccccc23)CC1	inactive
C=CCOc1ccc(/C=N/NC(=O)CN(c2cc(Cl)ccc2OC)S(=O)(=O)c2ccc(C)c([N+](=O)[O-])c2)cc1	inactive

SMILES	outcome
CN(CC(=O)Nc1ccc(C#N)cc1)Cc1ccc(Cl)cc1	inactive
O=C(CSc1ccc(Cl)cc1)Nc1ccccc1N1CCN(C(=O)c2ccc(Cl)cc2)CC1	inactive
Cc1nc(C(=O)Nc2ccc(Cl)cc2)nn1-c1ccc([N+](=O)[O-])cc1	inactive
NNC(=O)c1cc2ccccc2cc1O	inactive
OC1(c2ccc3ccccc3c2)CCN(Cc2ccccc2)C1 (stereo not drawn)	inactive
NC(=NCCc1c[nH]c2ccccc12)NC(=O)c1ccc(F)cc1	inactive
C=CCSc1ncnc2sc(C)c(C)c12	inactive
Cc1cc2cc(CCNC(=O)c3cccs3)c(=O)[nH]c2cc1C	inactive
CCOC(=O)c1cnc2ccc(OC)cc2c1Nc1ccc2c(c1)OCCO2	inactive
COc1cccc(Cn2cnc3c(NS(=O)(=O)c4cccc(Cl)c4Cl)c(C)c(C)cc32)c1	inactive
Cc1cc(Oc2ccc(-c3nnc(-c4ccccc4)o3)cc2[N+](=O)[O-])ccc1Cl	inactive
O=c1[nH]c(CSc2nnc(NCCCN3CCOCC3)s2)nc2cc(Cl)ccc12	inactive
O=C(Nc1ccc(O)cc1)c1cc2n(n1)C(C(F)(F)F)CC(c1ccco1)N2 (stereo not drawn)	inactive
CCOc1cc(C2Nc3cccc4cccc(c34)N2)ccc1O	inactive
OC(COc1ccc2c(c1)CCC2)Cn1cnc2ccccc21 (stereo not drawn)	inactive
O=C1CC(SCc2nc3ccccc3[nH]2)C(=O)N1c1ccc(Cl)cc1 (stereo not drawn)	inactive
Cc1c(Cl)cccc1NC(=O)CSc1ncnc2c1cnn2CCc1ccccc1	inactive
Cc1ccc(S(=O)(=O)N2CCC(C(N)=O)CC2)c(C)c1C	inactive
O=C1C2=C(NC(=S)NC2c2ccc(Cl)cc2)NC(c2ccc(Cl)cc2)N1c1ccc(Cl)cc1 (stereo not drawn)	inactive
Cc1nc(-c2ccccc2)cc(=O)[nH]1	inactive
CC(=O)C1=C(C)Nc2ncnn2C1c1ccccc1OCc1ccccc1 (stereo not drawn)	inactive
O=C(Nc1ccc2c(c1)OCO2)c1cnn2cccnc12	inactive
OCCN(Cc1ccccc1)Cc1ccc(Cl)cc1	inactive
CC(O)CNCCNCc1c(OCc2ccccc2)ccc2ccccc12 (stereo not drawn)	inactive
N#CC1=C(N)Oc2c(O)cc3ccccc3c2C1c1ccsc1 (stereo not drawn)	inactive

SMILES	outcome
COc1ccc(Nc2ccc3c(c2)=NC2(CCCCC2)[N+]=3[O-])cc1	inactive
COc1ccc(Nc2sc(C(=O)Nc3cccc(Cl)c3)c(N)c2C(=O)Nc2ccccc2OC)cc1	inactive
COc1ccc(OCCSc2nnc(-c3ccc(OC)cc3)n2N)cc1	inactive
O=C(CC(NS(=O)(=O)c1ccc(Cl)cc1)c1ccco1)N1CCc2ccccc21 (stereo not drawn)	inactive
Cc1cc(-c2nnc(-c3ccccc3)c(-c3ccccc3)n2)c(C)o1	inactive
CO/N=C\CC(=O)Nc1ccc(F)cc1	inactive
Cc1ccc(NC(=S)NCc2cccnc2)cc1	inactive
Oc1ccc(/C=N/NC(=S)Nc2cccnc2)c(O)c1	inactive
COc1cccc(NC(=O)NCCCN2CCN(c3ccc(F)cc3)CC2)c1	inactive
Cc1ccc(-n2c(C)cc(-c3csc(N)n3)c2C)cc1	inactive
CCOc1ccc(C(=O)NC(=S)Nc2ccc(N3CCCCC3)cc2)cc1[N+](=O)[O-]	inactive
CCOc1ccc(CSC(=N)N)cc1[N+](=O)[O-]	inactive
CCOc1ccc(C(=O)Nc2ccccc2CC)cc1[N+](=O)[O-]	inactive
CC(C)NC(=O)/C(=N\O)c1ccccc1	inactive
Cc1ccc(Oc2nnc(-c3ccccc3)c3ccccc23)cc1	inactive
CCn1c(SCC(=O)N2CCCCC2)nc(O)cc1=O	inactive
Cc1ccc(Nc2cc(=O)[nH]c(=O)[nH]2)c(C)c1	inactive
CCn1c2ccccc2c2cc(C3N=C(N)Nc4nc5ccccc5n43)ccc21 (stereo not drawn)	inactive
CCn1cc(C(=O)O)c(=O)c2cc(OC)ccc21	inactive
COc1ccc(Oc2coc3cc(OC(=O)c4cccs4)ccc3c2=O)cc1	inactive
CCOC(=O)c1ccc(NC(=O)Nc2cc(C)on2)cc1	inactive
COC(=O)C1C(=O)C=C(N2CCOCC2)CC1(C)C (stereo not drawn)	inactive
O=C(CNC(=O)OCc1ccccc1)NCC(=O)N1CCCC1C(=O)OCc1ccccc1 (stereo not drawn)	inactive
